High-throughput results from PubChem.
RXFP1 ag: RXFP1 (human) receptor agonism; 370,000 tested, 0.3% active; HEK293T-RXFP1 cAMP TR-FRET, 30 min; response scale: percent of porcine relaxin response, buffer zero; Potency, µM (titrated, usually from 57.5 µM), without a hit: top-dose activation, most hits filed as activators; active = well fitted activation curve with a large enough effect; inconclusive = small, poorly fitted or top-dose-only effect; note: potency is the fitted concentration of half-maximal effect; % is set by controls: 0 for no effect and ±100 for the full control effect; nearly all actives have a fitted effect of over 60% in size
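cAMP rise read by TR-FRET after 30 min, 37C compound exposure (up to 58 uM) in RXFP1-transfected HEK293 cells with Ro 20174 present. EC50 from Hill-equation fits, with 29 nM porcine relaxin as 100% and buffer as basal.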
RXFP1 antagonist: blocks the human relaxin receptor RXFP1. activity change, negative = inhibition, % at 57.5 µM. 350,000 tested, 0.59% active. HEK293-RXFP1, relaxin-stimulated cAMP HTRF, 30 min; stronger effect = lower value. Q9HBX9;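 active = activity change of -60% or lower, but not beyond a set lower limit; inconclusive = change between -60% and -40%, or beyond the set limit; inactive = change above -40%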; note: % is set by controls: 0 for no effect and ±100 for the full control effect
gsp antag: antagonists of gsp mutant (McCune-Albright syndrome). gsp-mutant cells, cAMP HTRF, 30 min. Potency, µM (series often up to 76.9 µM), inactives show at the highest dose activity change, negative = inhibition, most hits filed as inhibitors. 340,000 tested, 0.4% active. AID 624288; calls by dose curve; cell line not stated here;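 note: intracellular cAMP measured with PDE inhibitor Ro 20-1724 present during compound exposure; potency is the fitted concentration of half-maximal effect; % is set by controls: 0 for no effect and ±100 for the full control effect; nearly all actives have a fitted effect of over 65% in size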
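G418-selected cells were plated in DMEM/10% FBS for 16-24 h at 37C, then treated with compounds plus the PDE inhibitor […] (300 uM solution added) for 30 min at 37C. Intracellular cAMP was measured by HTRF after 30 min lysis at room temperature.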
gsp ag: gsp mutant agonism. gsp mutant cells, cAMP HTRF, 30 min. Potency, µM (highest dose often 76.9 µM), inactives show at the top dose activation (cAMP increase), actives largely listed as activators. 340,000 tested, 0.13% active. AID 624287; active = well fitted activation curve with a large enough effect; inconclusive = small, poorly fitted or top-dose-only effect, or another doubt; inactive = no such curve, though single readings can be large or run the other way; cell line not stated here;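 note: phosphodiesterase inhibitor Ro 20-1724 added with compounds to block cAMP breakdown; potency is the fitted concentration of half-maximal effect; nearly all actives have a fitted effect of over 60% in size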
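Cells stably selected in G418 were plated at 2000/well, grown 16-24 hr, then given compounds in DMSO with the PDE inhibitor […] (300 uM solution added) for 30 min at 37C; cAMP was read by HTRF.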
TSHR antagonist: blocks TSH signaling through the human TSH receptor; P16473; TSHR-expressing cells, TSH-stimulated cAMP HTRF, 2 h; stronger effect = lower value; activity change, negative = inhibition, % at 11.5 µM; 330,000 tested, 0.2% active; AID 504810;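 active = activity change below a set negative limit, meaning inhibition stronger than a set level, cut at about -70% in these data; inconclusive = activity change between two set negative limits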; note: % is set by controls: 0 for no effect and ±100 for the full control effect
Target sequence (P16473 whole entry, looked up): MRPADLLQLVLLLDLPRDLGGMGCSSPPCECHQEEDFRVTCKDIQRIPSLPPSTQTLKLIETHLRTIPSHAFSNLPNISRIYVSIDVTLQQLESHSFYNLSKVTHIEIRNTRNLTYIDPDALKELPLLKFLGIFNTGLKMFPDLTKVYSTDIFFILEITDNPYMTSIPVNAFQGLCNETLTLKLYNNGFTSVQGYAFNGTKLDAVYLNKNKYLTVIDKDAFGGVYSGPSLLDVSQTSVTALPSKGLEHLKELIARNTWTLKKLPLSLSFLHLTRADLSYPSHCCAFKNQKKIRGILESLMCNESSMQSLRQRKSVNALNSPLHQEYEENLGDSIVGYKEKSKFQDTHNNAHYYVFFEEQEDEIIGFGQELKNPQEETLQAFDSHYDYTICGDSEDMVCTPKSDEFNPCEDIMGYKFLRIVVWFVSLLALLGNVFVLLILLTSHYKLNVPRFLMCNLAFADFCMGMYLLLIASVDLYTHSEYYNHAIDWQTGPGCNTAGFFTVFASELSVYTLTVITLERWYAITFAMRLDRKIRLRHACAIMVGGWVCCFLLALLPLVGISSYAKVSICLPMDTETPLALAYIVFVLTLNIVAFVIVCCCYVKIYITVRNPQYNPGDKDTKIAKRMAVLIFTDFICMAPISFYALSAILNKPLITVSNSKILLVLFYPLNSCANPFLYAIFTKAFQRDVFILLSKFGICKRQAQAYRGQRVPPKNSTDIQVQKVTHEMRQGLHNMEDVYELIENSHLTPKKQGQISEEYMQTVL
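Antagonism was scored as loss of TSH-driven cAMP in TSHR cells, stimulated with 4nM TSH (EC80) for 2 hours at 37 deg C and detected by homogeneous HTRF competition immunoassay.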
Akt phos inh: inhibitors of Akt phosphorylation. Neuro2A IGF-stimulated pAkt S473 HTRF, 20 min; stronger effect = lower value. activity change, % for hits at 50 µM. AID 651550. 360,000 tested, 0.32% active; in the data active = activity change below about -80%; inconclusive = mostly about -51% to -80%; note: % is set by controls: 0 for no effect and ±100 for the full control effect
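Neuro2A cells in DMEM with 0.5% FBS, overnight at 37 deg C, given compound at single 50 µM final, then IGF (6 nM final) for 20 min at 37 deg C. Lysed; phospho-Akt Ser473 by HTRF after 24 h, 665/615 ratio.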
Active calls of the source: *; i = inactive; ? = inconclusive; nt = not tested or not shown; ! = not confirmed by another sample; [ ] = dose if it differs, or a comment. The list is not random: actives were taken first. Their share in the collection is about 1.3%.

SMILES	RXFP1 ag	RXFP1 antagonist	gsp antag	gsp ag	TSHR antagonist	Akt phos inh
CC1CC(=O)NN=C1c1ccc(NCC(C)(C)NCC(O)COc2cc(Cl)ccc2C#N)cc1 (stereo unspecified)	nt	13	nt	nt	nt	nt
COC(=O)c1ccc(NC(=O)CCn2cnnn2)c(C)c1	0%	nt	nt	nt	nt	nt
COc1cc(C(=O)N(Cc2ccc(F)cc2)Cc2ccco2)cc(OC)c1OC	-2%	-8	nt	nt	nt	nt
CC(=O)c1ccc(Nc2nc(=O)c3cccnc3s2)cc1	?	18	11%	10µM*	nt	i
O=C1OC2(c3ccc(O)cc3Oc3cc(O)ccc32)c2ccccc21	nt	27	nt	nt	nt	nt
O=C(CSc1nc2ccc(Cl)cc2[nH]1)NC1CCCC1	0%	-3	-19%	?	-2	i
N#CSCC(=O)O	nt	-21	nt	nt	nt	nt
CCCC(=O)N1c2nc(-c3ccco3)nn2C2(CCCCC2)[C@@H]2CCCC[C@@H]21	0%	-66*	nt	nt	nt	nt
Cc1ccc(S(=O)(=O)N2CCCCC2)cc1NC(=O)CSc1nnc(C2CC2)n1N	nt	-15	12%	5%[15.4 µM]	nt	i
COc1ccc2[nH]c3c(=S)nc[nH]c3c2c1	16µM*	9	16%	39%[15.4 µM]	19	i
COc1cccc(CC(=O)NNC(=O)CN(C)S(=O)(=O)c2ccc(C)cc2)c1	nt	11	5%	2%	7	i
CCCCCCCC1=NN(c2ccc(S(=O)(=O)O)cc2)C(=O)C1N=O (stereo unspecified)	nt	12	nt	-2%	nt	i
Brc1cccc(-c2cnn3c(-c4ccccc4)cc(-c4ccccc4)nc23)c1	5%	5	nt	nt	nt	nt
O=C(NC(=S)Nc1cccnc1Cl)c1ccc(Cl)cc1	0%	-15	-11%	27%	-5	i
CC(C)OCCCn1c(=O)c2ccccc2n2c(CCC(=O)N3CCN(c4ccccn4)CC3)nnc12	19%	-29	-8%	20µM*	-5	i
CC(OC(=O)C1=COCCO1)C(=O)NC1CCCCC1C (stereo unspecified)	-2%	-5	6%	-18%	9	i
COc1ccc(C(CCNC(C)c2ccccc2)c2ccc(F)cc2)cc1 (stereo unspecified)	-2%	-66*	3%	0%	-2	i
Cc1ccc(N(Cc2cc3ccccc3[nH]c2=O)C(=O)c2ccco2)c(C)c1	-1%	-6	-10%	-2%	9	-112%*
C[C@H](Cc1ccccc1)Nc1ncnc2c1ncn2[C@@H]1O[C@H](CO)[C@@H](O)[C@H]1O	11µM*	nt	-7%	nt	-12	i
O=C(O)C(Cc1cc(I)c(O)c(I)c1)c1ccccc1 (stereo unspecified)	nt	-11	nt	nt	nt	nt
CCOc1cc(/C=C(\C#N)C(=O)Nc2cccc(C(=O)O)c2)cc(Br)c1OC(=O)c1ccc(OC)cc1	-3%	-89*	-12%	10%	-5	i
COc1ccc(CN2C(=O)N(c3ccc(F)cc3)C(=O)C2CC(=O)Nc2ccccc2)cc1 (stereo unspecified)	-2%	nt	nt	nt	nt	nt
COc1ccc(N2CCN(C(=O)CSc3nnc(-c4cc5ccccc5cc4O)n3C)CC2)cc1	1%	-14	?	?	1	i
O=C(Nc1nc(-c2ccco2)c(-c2ccco2)s1)C1CCC1	0%	-61*	-10%	-28%	-21	i
Cn1c(-c2ccc(Cl)nc2)nc2ccccc21	2%	0	6%	5%	-1	i
SMILES	RXFP1 ag	RXFP1 antagonist	gsp antag	gsp ag	TSHR antagonist	Akt phos inh
O=C1NC(Cc2ccccc2)c2nc3ccc(F)cc3c(=O)n2-c2ncccc21 (stereo unspecified)	nt	-10	nt	0%	nt	i
C=CC(=O)N1C/C(=C/c2ccc(F)cc2)C(=O)/C(=C\c2ccc(F)cc2)C1	nt	-80*	5%	10%	nt	i
CN(C)c1ccc(N/C=C/C(=O)c2ccco2)cc1	1%	-64*	-29%	3%	-19	i
CCn1c2ccccc2c2cc(/C=N/n3c(-c4cc(C)[nH]n4)n[nH]c3=S)ccc21	-1%	-29	35µM*	-1%[15.4 µM]	-21	i
O=C(N/N=C/c1ccc([N+](=O)[O-])o1)c1cc2ccccc2o1	3%	-9	2%	20%	4	i
CCCc1cc(=O)[nH]c(SCC(N)=O)n1	0%	-1	3%	-1%	0	-125%*
COc1ccc(N2CSC(=S)N(c3ccc(OC)cc3)C2)cc1	nt	-5	nt	-15%	nt	i
O=C(c1cccc(N2C(=O)C3C4C=CC(C4)C3C2=O)c1)N1CCN(c2ccc(F)cc2)CC1 (stereo unspecified)	-2%	-3	0%	-34%	1	i
CC(=O)O[C@H]1CC[C@@]2(C)C(=CC[C@@H]3[C@@H]2CC[C@]2(C)C(C(C)=O)=CC[C@@H]32)C1	nt	-10	nt	nt	nt	nt
CCn1c(=O)n(CC)c2cc(N3CCCC3)c(NC(=O)c3c(F)cccc3F)cc21	-2%	12	32µM*	4%	-18	nt
Cc1nn(C)c2c1c(-c1ccccc1)cc(=O)n2Cc1ccccc1Cl	2%	-13	nt	nt	nt	nt
Cc1ccc(-c2ccc(S(=O)(=O)N3CC(C)OC(C)C3)cc2)cc1 (stereo unspecified)	2%	-8	-1%	-15%	-9	i
CC(NC(=O)/C(C#N)=C/c1ccc([N+](=O)[O-])o1)c1ccccc1 (stereo unspecified)	0%	-75*	-25%	-1%	-48	i
C/C(=N\NC(=O)c1ccc(F)cc1)c1cccc(NC(=O)c2ccco2)c1	4%	-2	-2%	-19%	1	-95%*
O=C(O)c1ccc2c(c1)C(=O)N([C@H](Cc1ccc(F)cc1)C(=O)O)C2=O	0%	nt	nt	nt	11	nt
CCCCNC(=O)c1sc(=S)n2c1[nH]c(=O)c1ccc(C(=O)NCCc3ccc(OC)c(OC)c3)cc12	1%	5	35µM*	?	-37	i
COC(=O)C[C@@H]1C[C@H]2c3cc(NC(=O)C4CCC4)ccc3O[C@H]2[C@@H](CO)O1	nt	5	nt	?	nt	i
COc1ccc(C(NC(=O)c2cc(OC)ccc2OC)c2ccccc2)cc1 (stereo unspecified)	-1%	-3	-13%	-2%	-3	i
Cc1cc(NC(=O)COC(=O)C2CC(=O)N(c3ccc(Cl)cc3)C2)no1 (stereo unspecified)	-5%	?	-1%	20%	-1	i
